Records with an inconclusive call do not appear. Values without a mark were called inactive. Active and inactive are the calls of the source. The call rests on the fitted dose curve; in most records, active means well fitted cell-killing curve with a large enough effect in the repeat runs; inconclusive means weak or mixed curves, or effect the other way; inactive means flat fitted curve, though single readings scatter.
Experiment: qHTS assay to identify small molecule antagonists of the retinoid acid receptor (RAR) signaling pathway - cell viability counter screen (AID 1159551); further: nearly all actives have a fitted effect of over 35% in size
Settings: C3RL4 cells viability, ATP luminescence (CellTiter-Glo), 6 h; series mostly up to 92.4 µM
Text: U.S. Tox21 Program National Center for Advancing Translational Sciences [NCATS] NIH Chemical Genomics Center [NCGC] U.S. Environmental Protection Agency [EPA] National Institutes of Environmental Health Sciences [NIEHS] National Toxicology Program [NTP] U.S. Food and Drug Administration [FDA] Tox21 Assay Overview: All-trans Retinoic acid (atRA) is the potent natural metabolite of retinol and plays an important role in normal embryonic development and maintenance of cellular phenotype in adult animals. atRA is the activating ligand for the retinoic acid receptors (RARs) which form heterodimers with retinoid X receptors (RXRs) on the retinoic acid response element (RARE). Through activation of the RAR/RXRs nuclear receptors, atRA regulates the transcription of a large number of protein-coding genes and regulatory RNAs. Intracellular levels of atRA are controlled by the retinol signaling pathway (RSP) that regulates the biosynthesis and catabolism of atRA to maintain physiological levels. Chemicals that interfere with the RSP can cause abnormal intracellular levels of atRA and therefore are potential developmental toxicants. To assess compounds for the potential adverse effect on embryonic development through interfering with retinol signaling, a cell-based RARE luciferase reporter gene assay was used. C3RL4 cell line (OARSA/CFSAN/FDA, Laurel, MD) was used to screen Tox21 10K compound library for identifying inhibitors of the RSP. Also cytotoxicity was assessed by determining the viability of cells based on the quantitation of ATP.
Tox21 Assay Protocol Summary: C3RL4 cells were seeded at 1,000/well in 4 uL of assay medium into white solid 1,536-well tissue culture plates (Greiner Bio-One North America Inc. Monroe, NC) using a Multidrop Combi (Thermo Scientific, Waltham, MA) dispenser. After incubation at 37 C and 5% CO2 for an overnight, 23 nL of compounds dissolved in DMSO, positive control or DMSO only were transferred by a Pintool station (Kalypsys, San Diego, CA). One ul of 1 uM (final concentration) of Retinol was added right after the compound addition by using a Flying Reagent Dispenser (FRD) (Aurora Discovery, San Diego, CA). After 6 hr incubation at 37 C and 5% CO2, 5 uL of CellTiter-Glo reagent (Promega Corporation, Madison, WI) was added to each assay plate using an FRD. Luminescence was quantified on a ViewLux plate reader (PerkinElmer, Waltham, MA) after 30 min incubation at room temperature.
On the % scale 0 is the no-effect control and ±100 the full control effect.

| SMILES | outcome | activity change, negative = cytotoxicity |
| --- | --- | --- |
| C[N+]1(C)[C@@H]2CC(OC(=O)[C@H](CO)c3ccccc3)C[C@H]1[C@@H]1O[C@@H]12 (stereo not given in full) | inactive | – |
| CCCCCC(=O)OCCc1ccccc1 | inactive | – |
| CC(=O)Oc1cccc(C)c1 | inactive | – |
| CC(C)CC(C)(N)C#N (stereo not given) | inactive | – |
| C[C@@H]1CCC[C@H](C)N1 | inactive | – |
| COc1cc2c(cc1OC)-c1cc3ccc(OC)c(OC)c3c[n+]1CC2 | inactive | – |
| O=CN(CCO)CCO | inactive | – |
| CC(C)[C@H]1CC[C@@H](C)CC1=O | inactive | – |
| CN(C)CCCCCCN(C)C | inactive | – |
| C=C(C)C(=O)OCC1CCCO1 (stereo not given) | inactive | – |
| CN(C)CCN(C)CCN(C)C | inactive | – |
| CCOc1ccc2nc(S(N)(=O)=O)sc2c1 | inactive | – |
| CCN[C@H]1C[C@H](C)S(=O)(=O)c2sc(S(N)(=O)=O)cc21 | inactive | – |
| CCCCc1ccc2c(n1)[C@@H](c1ccc(OC)cc1C[C@H](C)C(=O)O)[C@H](C(=O)O)[C@H]2c1ccc2c(c1)OCO2 | inactive | – |
| C[C@H]1[C@H](NC(=O)/C(=N/OC(C)(C)C(=O)O)c2csc(N)n2)C(=O)N1S(=O)(=O)O (stereo in doubt) | inactive | – |
| CCCn1cc[n+](C)c1C | inactive | – |
| CC(C)C1CCC(O)CC1 (stereo not given) | inactive | – |
| CC(C)=CCC/C(C)=C/C#N | inactive | – |
| CCOC(=O)c1cnc2c(cnn2CC)c1NN=C(C)C | inactive | – |
| c1ccc2sc(SN3CCOCC3)nc2c1 | inactive | – |

| SMILES | outcome | activity change, negative = cytotoxicity |
| --- | --- | --- |
| CN(C)CCCN(C)CCCN(C)C | inactive | – |
| CN(C)C(=O)Oc1ccc[n+](C)c1 | inactive | – |
| Cc1ccc(-c2ncc(Cl)cc2-c2ccc(S(C)(=O)=O)cc2)cn1 | inactive | – |
| CCNS(=O)(=O)c1ccc(C)cc1 | inactive | – |
| C[C@H]1C[C@H]2[C@@H]3CCC4=CC(=O)C=C[C@]4(C)[C@H]3C(=O)C[C@]2(C)[C@@]1(O)C(=O)CO | inactive | – |
| C=CCCCCCCCCC(=O)OCC | inactive | – |
| CC1(C)[C@@H]2CC[C@@]1(C)[C@H](O)C2 | inactive | – |
| CC1=CC(=O)[C@H]2C[C@@H]1C2(C)C | inactive | – |
| CC[N+](CC)(CC(=O)Nc1c(C)cccc1C)Cc1ccccc1 (tested in a mixture with another compound) | inactive | – |
| CCCCN1C=CN(C)C1 | – | 1.26% [at 19 µM] |
| CC(=O)OCC(=O)[C@@]1(O)[C@H](C)C[C@H]2[C@@H]3CCC4=CC(=O)C=C[C@]4(C)[C@@]3(F)[C@@H](O)C[C@@]21C | inactive | – |
| CN1C(C)(C)CC(O)CC1(C)C | inactive | – |
| C[C@@H]1C[C@H]2[C@@H]3C[C@H](F)C4=CC(=O)C(Cl)=C[C@]4(C)[C@@]3(F)[C@@H](O)C[C@]2(C)[C@@]1(O)C(=O)CO | inactive | – |
| CC(=O)c1ccccc1[N+](=O)[O-] | inactive | – |
| O=C(O)CCCC[P+](c1ccccc1)(c1ccccc1)c1ccccc1 | inactive | – |
| COc1cc(C(=O)NCc2ccc(OCCN(C)C)cc2)cc(OC)c1OC | inactive | – |
| Nc1ccn([C@@H]2O[C@H](CO)[C@@H](O)[C@@H]2O)c(=O)n1 | inactive | – |
| C=C(C)C(=O)OCCOCCOCCOCCOC(=O)C(=C)C | inactive | – |
| O=C(O)c1cc(C(=O)O)cc(C(=O)O)c1 | inactive | – |
| c1ccc(Cc2ccccc2)cc1 | inactive | – |

Source: PubChem BioAssay (Tox21)
